According to PubChem BioAssay (NCI):
The panel holds about 83,000 compounds, 20% with a hit somewhere; the sample as a whole holds those more often.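 Negative percent growth values reflect cell death: -40 means 40% of the cells present at the start died, and -100 means all died.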 Values without a mark were called inactive. Activity calls are given as the source filed them. The calls were made as follows: active = growth percent below 10; inactive = the rest.

Assays:
Assay in all cases: NCI-60 one-dose screen, 48 h (100 = growth as untreated, 0 = no growth, -100 = all killed)
Settings in all cases: 10 µM unless noted
T-47D breast = system: T-47D breast
BT-549 breast = system: BT-549 breast
MDA-MB-435 melanoma = system: MDA-MB-435 melanoma
SW-620 colon = system: SW-620 colon
HCT-116 colon = system: HCT-116 colon
HCC-2998 colon = system: HCC-2998 colon
KM12 colon = system: KM12 colon
MCF7 breast = system: MCF7 breast

SMILES	growth (T-47D breast)	growth (BT-549 breast)	growth (MDA-MB-435 melanoma)	growth (SW-620 colon)	growth (HCT-116 colon)	growth (HCC-2998 colon)	growth (KM12 colon)	growth (MCF7 breast)
Cc1ccc2nc(-c3c(N)n[nH]c3CCCO)[nH]c(=O)c2c1	111%	104%	110%	101%	109%	111%	111%	–
COc1cc2nc(N3CCC[C@@H](NC4=CC(=O)c5ccccc5C4=O)C3)nc(N)c2cc1OC	-40.9% (active)	118%	64.7%	-60.6% (active)	-83.6% (active)	106%	-35.2% (active)	–
Cn1cc(C=O)c2ccccc21	102%	106%	106%	95.1%	102%	100%	102%	–
O=C(c1c[nH]c2ccccc12)C(Sc1nc2ccccc2c(=O)[nH]1)c1ccccc1 (stereo unspecified)	81%	87.2%	115%	110%	95.1%	112%	106%	–
O=C(CCCn1c2c(sc3ccccc32)c(=O)n2nnc(-c3ccccc3)c12)NCCc1cnc[nH]1	-25.4% (active)	72.2%	-95.1% (active)	-84.5% (active)	-100% (active)	25.7%	-63% (active)	–
COc1cc(C(=O)N2CCN(C(=O)c3ccco3)CC2)c(N)cc1OCc1ccccc1	97.1%	105%	113%	105%	93.3%	125%	103%	–
COc1ccc(OC)c(C(=O)c2oc3ccc(Br)cc3c2N)c1	37.9%	27.8%	-64.7% (active)	16.2%	16.8%	36.9%	30.6%	–
CC1=CNNc2c3ncnc-3ncn21	101%	106%	111%	102%	102%	102%	103%	–
O=c1c2cccc3c(Nc4ccc(F)cc4)ccc(c32)c2nc3ccccc3n12	23.4%	87.5%	99.6%	88%	93.9%	76.1%	74.4%	–
CS(=O)(=O)N(c1cc(-c2ccc3ncnc(Nc4cccc(Cl)c4)c3c2)cnc1Cl)S(C)(=O)=O	-2.25% (active)	-8.61% (active)	15.9%	–	12.1%	23.9%	21.3%	4.87% (active)
COc1cc(Cn2c(SCC(=O)Nc3cc(OC)c(OC)c(OC)c3)nc3ccccc3c2=O)cc(OC)c1OC	77%	65.2%	102%	–	58.3%	124%	99.1%	95.3%
NCCSC(c1ccccc1)(c1ccccc1)c1ccccc1	25.6%	22.1%	-52.9% (active)	19.1%	7.63% (active)	-41.7% (active)	17.9%	–
O=S(=O)(NCCCNc1nccc(-c2c(-c3ccc(O)cc3)nc3sccn23)n1)c1ccc(F)cc1	-5.79% (active)	14%	-17.9% (active)	–	-40% (active)	-10.7% (active)	11.9%	6.45% (active)
Cc1ccc(Nc2ncnc3c2sc2ncccc23)cc1	95.9%	111%	108%	–	106%	103%	105%	92.8%
COc1cc(C2C3=C(COC3=O)Nc3c2ccc2c3CCCC2)cc2c1OCO2 (stereo unspecified)	73.5%	9.86% (active)	-16.9% (active)	23.1%	0.327% (active)	5.11% (active)	-34.8% (active)	–
CCSc1nnc(NC(=O)Cc2ccc(Cl)cc2)s1	96.2%	109%	98.9%	109%	105%	84.9%	96.9%	–
COc1ccc(/C=C2\C(=O)N(C(=O)c3csc(NC(C)=O)n3)N=C2C)cc1	99.2%	95.9%	106%	106%	98.2%	103%	102%	–
COc1ccc(N=C2NN=C(c3ccc(F)cc3)CS2)cc1OC	86.7%	108%	83.3%	–	96.1%	98.1%	99.2%	104%

SMILES	growth (T-47D breast)	growth (BT-549 breast)	growth (MDA-MB-435 melanoma)	growth (SW-620 colon)	growth (HCT-116 colon)	growth (HCC-2998 colon)	growth (KM12 colon)	growth (MCF7 breast)
CCN(C(=O)c1cc2ncccc2[nH]1)[C@H]1CCC[C@@H](NCc2cccc(F)c2)C1	78.1%	104%	97.4%	98.5%	111%	91.6%	97.3%	–
Cc1oc2ncnc(Nc3ccccc3)c2c1C(=O)NCCO	99.4%	90.1%	102%	–	99.3%	103%	95.2%	98.6%
COC(=O)CCCCCN=Cc1c(O)c(O)c(C(C)C)c2cc(C)c(-c3c(C)cc4c(C(C)C)c(O)c(O)c(C=NCCCCCC(=O)OC)c4c3O)c(O)c12	11.8%	35.1%	21.1%	20.2%	9.82% (active)	30.2%	19.7%	–
O=C(Nc1cccc(C(F)(F)F)c1)Nc1ccc(OCc2nnc(-c3ccccc3)o2)c(F)c1	21.1%	29.6%	49.4%	28.7%	14.6%	64.3%	12.2%	–
NC(=O)c1c(NC(=O)c2ccc(OCC3CCCO3)cc2)sc2c1CCCC2 (stereo unspecified)	80.5%	101%	95.8%	110%	90%	113%	66.9%	–
O=[N+]([O-])c1cccc(-c2cc(-c3cc(Br)ccc3O)[nH]n2)c1	21.1%	24.1%	13.5%	–	13.5%	43.7%	12.5%	6.17% (active)
N#Cc1ncc(-c2ccc(F)c(F)c2F)c(NC2CCCCCC2)n1	62.7%	71%	96%	98%	72.6%	95.8%	74%	–
Nc1c(C(=O)Nc2ccccc2)sc2nc3c(cc12)CN(Cc1ccccc1)CC3	60.9%	50.8%	52.1%	76.9%	65.1%	79.1%	56.4%	–
CC(=O)Nc1nc(C(=O)N2N=C(C)/C(=C/c3ccc(Cl)cc3)C2=O)cs1	95.6%	97.4%	112%	–	99.9%	104%	101%	94.4%
O=C(Nc1cc(C(F)(F)F)cc(C(F)(F)F)c1)Nc1ccc(OCc2nnc(-c3ccc(Cl)cc3)o2)c(F)c1	13.2%	22.8%	9.18% (active)	–	7.81% (active)	20.3%	13.7%	6.03% (active)
Cc1ccc(C2=NN(c3ccc(S(N)(=O)=O)cc3)C(c3cn(-c4ccccc4)nc3-c3ccccc3)C2)cc1 (stereo unspecified)	83.7%	–	62.7%	86.5%	83.9%	118%	41.1%	55.9%
COc1ccc(S(=O)(=O)NCCNc2nccc(-c3c(-c4ccccc4)nc4sccn34)n2)cc1	10.9%	34.7%	11.2%	–	9.81% (active)	60.7%	9.45% (active)	4.01% (active)
CCn1cc(C(=O)O)c(=O)c2cc(F)c(N3CCN(S(=O)(=O)c4ccc(Cl)cc4Cl)CC3)cc21	1.7% (active)	-4.59% (active)	12.8%	–	6.37% (active)	30.6%	9.4% (active)	89.2%
COc1cc(C2C=C(C)N=C3SC(C)=NN32)cc(OC)c1OC (stereo unspecified)	92.3%	–	112%	112%	106%	107%	102%	91.6%
C=C1C(=O)O[C@H]2[C@H](O)[C@@H](C)CCC/C(C)=C/CC[C@@]3(C)O[C@@H]3C[C@@H]12	97.2%	–	94.4%	79.9%	74.3%	111%	119%	69.1%
COc1ccc2c(c1)C(=O)/C(=C/c1ccc(O)cc1)O2	59.8%	–	93.2%	9.11% (active)	8.95% (active)	114%	101%	22.8%
COc1ccc(/C=C/C(=O)c2cccc(B(O)O)c2)cc1O	32.4%	13.9%	–	9.61% (active)	3.16% (active)	54.3%	3.44% (active)	24.3%
CC(=O)OC[Si](C)(C)c1ccccc1	105%	107%	99.1%	–	99.9%	122%	110%	–
